# Values without a mark were called inactive. Results filed as inconclusive are left out. Where a call stands in place of a potency, no number is given. Activity calls are given as the source filed them. Unless noted, the call rests on the fitted dose curve; in most records, active means well fitted curve in the direction sought with a large enough effect; inconclusive means small, poorly fitted or top-dose-only effect, or another doubt; inactive means no such curve, though single readings can be large; an effect the other way counts as inactive or inconclusive.
# What was measured:
# [1] = P-glycoprotein substrates identified in KB-8-5-11 adenocarcinoma cell line, qHTS therapeutic library screen (AID 1346987); conditions: KB-8-5-11 (P-gp overexpressing) viability, CellTiter-Glo, 72 h; series mostly up to 44.5 µM; further: nearly all actives have a fitted effect of over 65% in size; further: potency means the concentration at half of the fitted maximal effect
# Summary of the method: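 P-gp-mediated resistance screen: KB-8-5-11 cells treated 72 h with compounds in dose-response. CellTiter-Glo viability.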
# [2] = NS1 protein of Zika virus - qHTS assay to identify small molecule inhibitors in human HEK 293 cells (AID 1347053); conditions: HEK293 ZIKV MR766 infection, NS1 TR-FRET, 24 h; series mostly up to 46.1 µM; further: nearly all actives have a fitted effect of over 55% in size
# Summary of the method: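 Following 20 h seeding, HEK 293 cells took compound, then 1 h later ZIKV MR766 (MOI = 0.5). Incubation ran 24 h at 37 C before TR-FRET detection of NS1; a drop in signal indicates inhibition.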
# [3] = qHTS of pediatric cancer cell lines to identify multiple opportunities for drug repurposing: Primary screen for TC32 cells (AID 1347089); conditions: TC32 Ewing sarcoma viability, CellTiter-Glo luminescence, 48 h; series mostly up to 45.8 µM; further: nearly all actives have a fitted effect of over 60% in size
# Summary of the method: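 qHTS, TC32, 48 h drug treatment, CellTiter-Glo luminescence as a proxy for metabolically active cells; primary top concentration 46 µM (MIPE 11-pt, NPC 8-pt); confirmatory 11-pt.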
# [4] = qHTS of pediatric cancer cell lines to identify multiple opportunities for drug repurposing: Primary screen for DAOY cells (AID 1347090); conditions: DAOY medulloblastoma viability, CellTiter-Glo luminescence, 48 h; series mostly up to 46 µM; further: nearly all actives have a fitted effect of over 55% in size
# Summary of the method: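 Eight- or eleven-point concentration series, 48 h treatment at 37 degrees C in growth media; readout CellTiter-Glo luminescence. Potency and efficacy were taken from the concentration-response curves.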
# [5] = qHTS assay for small molecule activators of the p53 signaling pathway (AID 651743; active means well fitted activation curve with a large enough effect in the signal ratio, not every such curve was filed as active; the % refers to the signal ratio); conditions: HCT-116 p53RE-bla, beta-lactamase FRET ratio, 16 h; stronger effect = higher value
# Summary of the method: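 p53RE-bla HCT-116 cells with a stably integrated beta-lactamase reporter under p53 response elements were plated, rested 5 hours at 37 C/5% CO2, then exposed to compounds in DMSO for 16 hours at 37 C. LiveBLAzer B/G FRET substrate was read after 2 hours at room temperature.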
# [6] = qHTS assay for small molecule activators of the nuclear factor-kappa B (NF-kB) signaling pathway (AID 651749; active means well fitted activation curve with a large enough effect in the signal ratio; the % refers to the signal ratio); conditions: NF-kB-bla ME-180 cells, beta-lactamase FRET ratio, 16 h; stronger effect = higher value
# Summary of the method: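 ME-180 cells stably carrying a beta-lactamase reporter under an NF-kB response element were exposed to compound or DMSO vehicle for 16 hr at 37C, 5% CO2. Pathway activation was read by FRET, since reporter expression disrupts FRET.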
# [7] = qHTS assay for small molecule disruptors of the mitochondrial membrane potential - 1 hr assay (AID 651754; calls by dose curve; further: potency means the concentration at half of the fitted maximal effect; nearly all actives have a fitted effect of over 35% in size)
# Summary of the method: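 Steps: seed HepG2 cells and let attach overnight; pin-transfer compound or vehicle; incubate 1 hr at 37C; add Mito-MPS dye for 30 min; read two-channel fluorescence for monomer and aggregate forms.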
# [8] = qHTS assay for small molecule disruptors of the mitochondrial membrane potential - 5 hr assay (AID 651755; calls by dose curve; further: potency means the concentration at half of the fitted maximal effect; nearly all actives have a fitted effect of over 40% in size); conditions: JC-1-type ratio dye
# Summary of the method: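 HepG2 cells, attached overnight at 37C, were exposed to compound or DMSO for 5 hr at 37C, 5% CO2. Mito-MPS dye was then added for 30 min, and fluorescence read at 490/535 nm (monomers) and 540/590 nm (aggregates).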
# [9] = target: Peroxisome proliferator-activated receptor alpha (Homo sapiens) (UniProt Q07869); assay: qHTS assay for small molecule agonists of the peroxisome proliferator-activated receptor alpha (PPARalpha) signaling pathway (AID 651778); conditions: PathHunter PPARalpha complementation, chemiluminescence, 6 h; stronger effect = higher value
# Sequence of Peroxisome proliferator-activated receptor alpha (Homo sapiens) (Q07869 whole entry, looked up): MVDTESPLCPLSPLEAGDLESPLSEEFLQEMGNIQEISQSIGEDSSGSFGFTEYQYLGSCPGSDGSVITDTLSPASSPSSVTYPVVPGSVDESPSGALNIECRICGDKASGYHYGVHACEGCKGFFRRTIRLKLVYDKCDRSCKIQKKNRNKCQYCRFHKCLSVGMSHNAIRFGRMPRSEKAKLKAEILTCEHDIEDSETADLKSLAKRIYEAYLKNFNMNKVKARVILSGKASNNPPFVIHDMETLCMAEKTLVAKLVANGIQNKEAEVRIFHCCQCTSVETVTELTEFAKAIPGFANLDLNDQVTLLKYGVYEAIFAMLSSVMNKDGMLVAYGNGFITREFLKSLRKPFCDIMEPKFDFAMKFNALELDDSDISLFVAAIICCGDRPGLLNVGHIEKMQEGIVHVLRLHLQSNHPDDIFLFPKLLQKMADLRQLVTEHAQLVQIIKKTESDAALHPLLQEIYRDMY
# Summary of the method: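 Cells plated at 2,000/well and held overnight at 37 C, 5% CO2, then compound added by pin tool for 6 hr; after PathHunter detection reagent and 60 min at room temperature, chemiluminescence from enzyme complementation was read.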
# [10] = target: Nuclear receptor ROR-gamma (Homo sapiens) (UniProt P51449); assay: qHTS assay for small molecule antagonists of the retinoid-related orphan receptor gamma (ROR-gamma) signaling pathway (AID 651802); conditions: ROR-gamma antagonist cell reporter assay; series mostly up to 92.2 µM;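 further: CHO cells with doxycycline-induced ROR-gamma expression; luciferase reporter luminescence driven by ROR response element; nearly all actives have a fitted effect of over 60% in size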
# Sequence of Nuclear receptor ROR-gamma (Homo sapiens) (P51449 whole entry, looked up): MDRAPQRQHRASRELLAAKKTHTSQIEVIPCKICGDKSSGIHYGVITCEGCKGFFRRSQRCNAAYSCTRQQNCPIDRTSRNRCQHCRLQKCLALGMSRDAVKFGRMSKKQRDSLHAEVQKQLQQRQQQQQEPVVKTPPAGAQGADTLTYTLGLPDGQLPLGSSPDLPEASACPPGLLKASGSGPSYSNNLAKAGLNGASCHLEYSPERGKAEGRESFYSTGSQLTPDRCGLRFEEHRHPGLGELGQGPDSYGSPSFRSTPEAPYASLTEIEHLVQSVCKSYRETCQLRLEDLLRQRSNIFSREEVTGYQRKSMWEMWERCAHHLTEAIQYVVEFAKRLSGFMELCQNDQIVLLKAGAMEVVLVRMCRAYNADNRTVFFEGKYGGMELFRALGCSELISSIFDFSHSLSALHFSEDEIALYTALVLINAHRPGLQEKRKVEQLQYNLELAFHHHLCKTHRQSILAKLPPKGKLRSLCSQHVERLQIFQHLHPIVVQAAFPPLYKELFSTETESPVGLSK
# Summary of the method: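 Antagonism is scored as a fall in luminescence from a RORE-luciferase reporter in CHO cells expressing ROR under a TET-inducible promoter, measured 16hr after doxycycline induction in the presence of compound.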
# [11] = qHTS assay for small molecule agonists of the antioxidant response element (ARE) signaling pathway measured by Nrf2-dependant transcriptional activity - cell viability counter screen (AID 720653; active means well fitted curve in the direction sought with a large enough effect in the repeat runs; an effect the other way counts as inactive or inconclusive); conditions: ARE-bla HepG2 viability, CellTiter-Glo ATP luminescence, 16 h; stronger effect = lower value
# Summary of the method: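 ARE-bla HepG2 cells (2,000/well) rested 5 hrs at 37C/5% CO2, then exposed to compounds in DMSO for 16 hrs. Viability was read in the same wells as intracellular ATP by luminescence, 30 min at room temperature after reagent addition.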
# [12] = qHTS assay for cell viability of the p53RE-bla HCT-116 cell line (AID 743292); conditions: p53RE-bla HCT-116 viability, ATP luminescence, 16 h; series mostly up to 95 µM; further: nearly all actives have a fitted effect of over 55% in size
# Summary of the method: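 CellSensor p53RE-bla HCT-116 cells, 4,000/well, preincubated 5 h at 37 C, then exposed to compounds in DMSO for 16 h at 37 C. Viability read as CellTiter-Glo luminescence (intracellular ATP) after 30 min at room temperature.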
# [13] = qHTS assay for environmental chemicals that activate the Aryl hydrocarbon Receptor (AhR) signaling pathway (AID 651777); conditions: 1A2-DRE human hepatoma cells, luciferase, 24 h; activation: stronger effect = higher value; further: nearly all actives have a fitted effect of over 15% in size
# Summary of the method: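 Human hepatoma 1A2-DRE cells, stably carrying a dioxin response element and CYP1A2 promoter driving luciferase, were exposed to compounds for 24 hr at 37 C and 5% CO2. Luciferase signal was then read after 30 min One-Glo at room temperature.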
# [14] = qHTS assay for small molecule agonists of the antioxidant response element (ARE) signaling pathway measured by Nrf2-dependant transcriptional activity (AID 720636; active means well fitted curve in the direction sought with a large enough effect in the repeat runs; an effect the other way counts as inactive or inconclusive); conditions: ARE-luc HepG2, Nrf2 luciferase reporter, 16 h; series mostly up to 92.4 µM
# Summary of the method: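 ARE-luc HepG2 cells carrying an Nrf2-responsive luciferase reporter were plated in medium with 1% dialyzed FBS, left 6 hr at 37 C to attach, then exposed to compound for 16 hr. Luciferase luminescence was read after ONE-Glo addition.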
# [15] = qHTS Assay for Identifying Gametocytocidal Compounds (AID 743244);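 further: actives lower the fluorescent signal which means gametocytes are killed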; conditions: P. falciparum 3D7 stage III-V gametocytes, alamarBlue, 72 h; max response: stronger effect = lower value
# Summary of the method: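 3D7 gametocytes, stages III–V, 20,000/well; cpd 72 h, 37 °C/5% CO2; + alamarBlue 24 h; fluor. Ex 525/Em 598.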
# [16] = qHTS assay for cell viability of HEK293 cells (AID 743288); conditions: ATP luminescence (CellTiter-Glo), 18 h, stronger effect = lower value; further: nearly all actives have a fitted effect of over 50% in size
# Summary of the method: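 HEK293 parental, 2,000 cells/well; ≥5 h pre-incubation 37 C; pintool compound addition; 18 h, 37 C; CellTiter-Glo 30 min RT; luminescence read.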
compound,measurement,setting,value
C[C@@H]1C(=O)O[C@H]2[C@@H](O)C34[C@H]5C[C@@H](C(C)(C)C)C36[C@@H](OC(=O)[C@@H]6O)O[C@@]4(C(=O)O5)[C@@]12O (some centres not stated),Potency,[1],inactive
COc1ccc(CCO[C@@H]2O[C@H](CO[C@@H]3OC[C@H](O)[C@H](O)[C@H]3O)[C@@H](O)[C@H](O)[C@H]2O)cc1,Potency,[1],inactive
C[C@@H]1O[C@@H](O[C@H]2[C@H](O)[C@@H](O)[C@H](OC[C@H]3O[C@@H](OC(=O)[C@]45CCC(C)(C)C[C@H]4C4=CCC6[C@@]7(C)CC[C@H](O[C@@H]8OC[C@H](O)[C@H](O[C@@H]9O[C@H](CO)[C@@H](O)[C@H](O)[C@H]9O)[C@H]8O)[C@@](C)(CO)C7CC[C@@]6(C)[C@]4(C)CC5)[C@H](O)[C@@H](O)[C@@H]3O)O[C@@H]2CO)[C@H](O)[C@H](O)[C@H]1O (some centres not stated),outcome,[1],inactive [at 9.29 µM]
C=C1CCC2C(C)(C)CCC[C@]2(C)[C@H]1C/C=C(\CO)C(=O)C(=O)O (some centres not stated),Potency,[1],inactive
CC1=C2C3OC(=O)C(C)C3(O)CCC2(C)CCC1O (configuration not stated),Potency,[1],inactive
O=C(O)c1ccccc1NCCc1ccccc1,Potency,[2],inactive
same,outcome,[3],inactive
same,outcome,[4],inactive
CC1(C)CC2C(O)c3cocc3CC(C)(O)C2C1 (configuration not stated),Potency,[1],inactive
C=CC1(C)C=C2CCC3C(C)(C)C(O[C@@H]4O[C@@H](CO)[C@H](O)[C@H]4O)CCC3(C)C2CC1O[C@@H]1O[C@H](C)[C@H](O)[C@H](O)[C@H]1O (some centres not stated),Potency,[1],inactive
CCOCCOC(=O)/C=C/c1ccc(OC)cc1,Potency,[2],inactive
same,outcome,[3],inactive
same,outcome,[4],inactive
COC(=O)C1(C)CCC2(C(=O)O)CCC3(C)C(=CCC4C5(C)CC(O)C(OC6OCC(O)C(O)C6O)C(C)(CO)C5CCC43C)C2C1 (configuration not stated),Potency,[1],inactive
COC(=O)[C@@]1(c2ccc(C)cc2)C[C@H]1CN1CCC(O)(c2ccccc2)CC1,Potency,[1],inactive
Nc1ccccc1N,activation,[5],9.56%
same,activation,[6],-0.857%
same,Potency,[7],3.76 µM (active)
same,Potency,[8],5.96 µM (active)
same,max response,[9],-5.51%
same,outcome,[10],inactive
same,max response,[11],1.96%
same,outcome,[12],inactive
same,Potency,[1],inactive
same,Potency,[2],inactive
CN=C(N)NCCCCC/C=C(/C)CC(C)C1OC(=O)C(C)C(O)/C=C/C(C)C(O)CC(O)C(C)C(O)CCC(C)C(O)CC2(O)OC(CC(OC(=O)CC(=O)O)CC(O)CC(O)C(C)C(O)/C(C)=C/CCC1C)CC(O)C2O (configuration not stated),outcome,[1],inactive [at 9.29 µM]
CC(=O)O[C@H]1C(=O)[C@@]2(C)[C@H]([C@H](OC(=O)c3ccccc3)[C@]3(O)C[C@H](OC(=O)[C@H](O)[C@@H](NC(=O)c4ccccc4)c4ccccc4)C(C)=C1C3(C)C)[C@]1(OC(C)=O)CO[C@@H]1C[C@@H]2O,activation,[5],23.6%
same,activation,[6],4.74%
same,activation,[13],0.595%
same,max response,[9],-1.23%
same,outcome,[14],inactive
same,max response,[11],-7.37%
same,max response,[15],-7.34%
same,max response,[16],-10.4%
same,outcome,[12],inactive
same,Potency,[1],0.873 µM (active)
CC(=O)O[C@@H]1[C@@H](O)[C@H](C)O[C@@H](O[C@H]2[C@@H]3C=CO[C@@H](O[C@@H]4O[C@H](CO)[C@@H](O)[C@H](O)[C@H]4O)[C@@H]3[C@@]3(CO)O[C@@H]23)[C@@H]1OC(=O)/C=C/c1ccccc1,Potency,[1],inactive
COc1cc(N2CCC(N3CCN(C)CC3)CC2)ccc1Nc1ncc(Cl)c(-c2c[nH]c3ccccc23)n1,Potency,[1],0.517 µM (active)
CCOC(=O)Nc1cc(-c2ccc(C)c(NS(C)(=O)=O)c2)nn2c(C)nnc12,Potency,[1],14.6 µM (active)
CC(C)(O)/C=C/C1=CC(=O)[C@@](C)(O)C[C@H]1O,Potency,[1],inactive
C[C@@H]1C(=O)OC[C@H]2C(C(=O)O)=C[C@@H]3CC(C)(C)C[C@]312,Potency,[1],inactive
CC1OC(OC2C(OC3C(O[C@H]4CC[C@@]5(C)C(CC[C@]6(C)C5C(=O)C=C5C7CC(C)(C)CC(O)[C@]7(C)CC[C@]56C)C4(C)C)OC(C(=O)O)C(O)C3O)OCC(O)C2O)C(O)C(O)C1O (some centres not stated),"activity change, negative = cytotoxicity",[1],7.36% [at 9.29 µM]

# From PubChem BioAssay (NCATS)
